BCLXL inh: inhibitors of human Bcl-xL, primary screen, biochemical, fluorescence polarization, HTS. Bcl-2-like protein 1 (Homo sapiens), Q07817. inhibition, % at 10.9 µM. hit rate 0.7% among 320,000. GST-Bcl-xL / FITC-Bim BH3 peptide fluorescence polarization. AID 2129, 2009;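 active = inhibition above the mean of all tested compounds plus 3 SD, cutoff set per campaign, cut at about 30% in these data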;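 note: inhibitors lower millipolarization by displacing the labeled peptide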
MEX-5 binding: MEX-5 zinc finger RNA-binding disruptors – biochemical, C. elegans, fluorescence polarization, MLPCN library, primary screen; Zinc finger protein mex-5 (Caenorhabditis elegans), Q9XUB2; activity score (negative = inhibition of binding), % at 10 µM; MEX-5/FITC-TCR2 RNA binding; hits give low values; hit rate 0.38% among 300,000;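 active = inhibition past about -25% in most replicates, and total fluorescence under double the plate's negative control median, limit read from the data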
eLon inh: inhibitors of E. coli Lon protease, primary screen, biochemical, fluorescence polarization | inhibition, % at 7.94 µM | purified E. coli Lon protease | hit rate 0.42% among 360,000; in the data active = inhibition above about 13%, passing the limit was not always enough
Target sequence (P0A9M0 whole entry, looked up): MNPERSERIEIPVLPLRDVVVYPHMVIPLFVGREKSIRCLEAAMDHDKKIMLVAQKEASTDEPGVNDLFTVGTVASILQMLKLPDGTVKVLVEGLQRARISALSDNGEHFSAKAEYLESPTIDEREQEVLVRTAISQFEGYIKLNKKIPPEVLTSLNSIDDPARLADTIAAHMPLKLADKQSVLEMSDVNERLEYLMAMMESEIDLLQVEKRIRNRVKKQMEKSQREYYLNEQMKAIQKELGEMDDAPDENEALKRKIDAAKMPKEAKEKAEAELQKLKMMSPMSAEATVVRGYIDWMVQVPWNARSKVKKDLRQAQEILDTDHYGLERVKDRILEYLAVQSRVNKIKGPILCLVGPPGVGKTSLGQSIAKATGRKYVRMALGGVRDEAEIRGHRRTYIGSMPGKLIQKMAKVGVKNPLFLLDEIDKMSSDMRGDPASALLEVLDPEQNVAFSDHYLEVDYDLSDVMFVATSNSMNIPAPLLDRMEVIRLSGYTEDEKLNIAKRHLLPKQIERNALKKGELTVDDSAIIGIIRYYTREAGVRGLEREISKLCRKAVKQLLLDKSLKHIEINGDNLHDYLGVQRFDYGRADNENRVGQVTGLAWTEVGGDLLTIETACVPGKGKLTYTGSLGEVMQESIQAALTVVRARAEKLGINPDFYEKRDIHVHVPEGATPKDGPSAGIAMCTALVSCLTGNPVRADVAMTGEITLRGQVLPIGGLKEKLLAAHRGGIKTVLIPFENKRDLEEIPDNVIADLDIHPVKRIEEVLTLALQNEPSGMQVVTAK
GLD-1 TGE inh: GLD-1/TGE RNA complex disruptors, primary screen, biochemical, fluorescence polarization; purified GLD-1 + fluorescein TGE RNA; Female germline-specific tumor suppressor gld-1 (Caenorhabditis elegans), Q17339; inhibition, % at 5.96 µM; hit rate 0.44% among 320,000;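 active = percent inhibition above a per-plate cutoff, the plate mean of test compounds plus 3 SD, cut at about 30% in these data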
MCL1-BIM inh: inhibitors of MCL1 binding to BIM-BH3, primary screen, biochemical, fluorescence polarization. GST-MCL1 / FITC-Bim-BH3 fluorescence polarization. inhibition, % at 10.9 µM. hit rate 0.68% among 320,000. Induced myeloid leukemia cell differentiation protein Mcl-1 (Homo sapiens), Q07820;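 active = inhibition above the mean inhibition of all tested compounds plus 3 SD, set per campaign, cut at about 40% in these data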;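 note: higher means more loss of mP so more displacement of Bim peptide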
Bcl-xL conf: Bcl-xL inhibitors blocking Bim BH3 binding, confirmation, counter-screen for MCL1 inhibitor project, biochemical, fluorescence polarization. shares compounds with MCL1-BIM inh. GST-Bcl-xL / FITC-Bim BH3 peptide FP binding. inhibition, % at 10.9 µM. hit rate 54% among 1,700. AID 2166, 2009;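 active = inhibition above a cutoff equal to the mean inhibition of all tested compounds plus 3 SD, cut at about 30% in these data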
MCL1 BIM confirm: inhibitors of MCL1 binding to BIM-BH3, confirmation, biochemical, fluorescence polarization, triplicate; inhibition, % at 10.9 µM; shares compounds with MCL1-BIM inh; hit rate 61% among 1,700; GST-MCL1 / FITC-Bim-BH3 fluorescence polarization;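 active = inhibition above the average of all tested compounds plus 3 SD, cut at about 40% in these data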
GLD-1 TGE cf: GLD-1/TGE RNA binding inhibitors, retest, confirmation, biochemical, fluorescence polarization, triplicate. shares compounds with GLD-1 TGE inh. GLD-1/FL-TGE RNA fluorescence polarization. inhibition, % at 5.96 µM. hit rate 10% among 550. AID 2459, 2010;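 active = average inhibition across triplicates above the hit cutoff set in the primary screen, cut at about 32% in these data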
Numbers stand for hits; . = inactive; / = not tested or not shown; + = active, no number. Most compounds without a hit are left out; they make up all but 1.4% or so of the library.

SMILES | BCLXL inh | MEX-5 binding | eLon inh | GLD-1 TGE inh | MCL1-BIM inh | Bcl-xL conf | MCL1 BIM confirm | GLD-1 TGE cf
CCN(CC(=O)NCc1cccs1)S(=O)(=O)c1ccc(F)cc1 | . | . | . | . | . | / | / | /
O=C(NCc1ccc(Cl)nc1)c1ccc2nc([C@@H]3O[C@H](CO)[C@H](O)[C@H](O)[C@H]3O)[nH]c2c1 | / | / | . | / | / | / | / | /
OCCNc1ncnc2c1ncn2[C@H]1CN(Cc2ccc(Cl)cc2)C[C@@H](CO)O1 | / | / | . | / | / | / | / | /
CCOc1ccccc1-c1cncc(NC)n1 | / | / | . | / | / | / | / | /
CCOC(=O)c1c(C)oc2c1c(C(c1ccccc1)N1CCOCC1)c(O)c1ccccc12 (stereo unspecified) | . | . | . | . | . | / | / | /
CC(C)c1ccc[n+](-c2nc([O-])sc2C=O)c1 | . | . | . | . | . | / | / | /
Nc1cccc2c1C(=O)N(c1ccccc1)C2=O | 69 | -26 | . | 70 | 80 | 65 | 79 | 67
CCOC(=O)CC(=O)CSc1nc(-c2cccnc2)cc(C)c1C#N | 61 | . | . | 36 | 62 | . | . | .
COc1ccc(NC(=O)Nc2cc(C)cc(C)c2)cn1 | 58 | -36 | . | 48 | 58 | 62 | 79 | 43
CCCCNC(=O)c1nc(-c2ccncc2)oc1-c1ccccc1 | / | / | . | / | / | / | / | /
O=C(NN=Cc1ccc(O)cc1)c1ccccc1NS(=O)(=O)c1cccs1 | / | / | . | . | / | / | / | /
Cc1ccc(C(=O)NNC(=O)c2ccc(NS(=O)(=O)c3cccs3)cc2)o1 | 61 | / | . | 46 | + | . | . | .
CC(C)[C@H](NC(=O)C1CC(=O)N(c2ccc3c(c2)OCO3)C1)C(=O)NC1CCCC1 (stereo partly specified) | 55 | . | . | 43 | 54 | 37 | 65 | .
Cc1ccc(-c2cc(-c3ccco3)c(C#N)c(=O)[nH]2)cc1 | 79 | -40 | . | 50 | 96 | . | 53 | .
Cc1nc(SCC(=O)Nc2c(C)n(C)n(-c3ccccc3)c2=O)[nH]c(=O)c1Cc1ccccc1 | 55 | . | . | 47 | 71 | . | . | .
CCCCCCc1c(O)c2ccccc2[nH]c1=O | . | . | . | . | . | / | / | /
O=C1C=C(O)c2cccc3cccc1c23 | 71 | . | . | 36 | 86 | 67 | 86 | 57
CSc1nc2nc3c(cc2c(=O)n1-c1ccccc1C)COC(C)(C)C3 | 57 | . | . | 46 | 59 | . | . | .
CCC(CNc1cc(OC)cc2cccnc12)NC1CCCCC1 (stereo unspecified) | + | . | . | 33 | + | 50 | 62 | .
CC12CC3CC1C(C(=O)O2)C3C(=O)O (stereo unspecified) | / | / | . | / | / | / | / | /
CNC(=O)COC(=O)c1cc(-c2ccco2)nc2ccccc12 | 96 | . | . | 57 | 121 | 38 | 76 | .
Cc1ccc(C(C)C)c(OCC(=O)NN=C2CCCCCCC2)c1 | . | . | . | . | . | / | / | /
O=C1CC(/C=C/c2ccccn2)=Nc2ccccc2N1 | 56 | . | . | 32 | 53 | . | . | .
COC(=O)c1ccc(OC(=O)c2ccccn2)cc1 | . | . | . | . | . | / | / | /

High-throughput results: PubChem BioAssay, several laboratories
